{"source": "paper PMC4336329", "about": "(PLoS ONE, 2015)", "note": "Among all 310,000 compounds or so, about 14,000 (4.5%) showed an effect of 50% or more. The effect is printed as a negative number. Shown is part of a subset that was picked to be rich in strong results.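 Note: peak tail current of the secondary pulse compared with the same well before compound.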"}
{"molecular_target": "human ether-à-go-go-related gene (hERG) potassium channel (human, UniProt Q12809)", "sequence (Q12809 whole entry, looked up)": "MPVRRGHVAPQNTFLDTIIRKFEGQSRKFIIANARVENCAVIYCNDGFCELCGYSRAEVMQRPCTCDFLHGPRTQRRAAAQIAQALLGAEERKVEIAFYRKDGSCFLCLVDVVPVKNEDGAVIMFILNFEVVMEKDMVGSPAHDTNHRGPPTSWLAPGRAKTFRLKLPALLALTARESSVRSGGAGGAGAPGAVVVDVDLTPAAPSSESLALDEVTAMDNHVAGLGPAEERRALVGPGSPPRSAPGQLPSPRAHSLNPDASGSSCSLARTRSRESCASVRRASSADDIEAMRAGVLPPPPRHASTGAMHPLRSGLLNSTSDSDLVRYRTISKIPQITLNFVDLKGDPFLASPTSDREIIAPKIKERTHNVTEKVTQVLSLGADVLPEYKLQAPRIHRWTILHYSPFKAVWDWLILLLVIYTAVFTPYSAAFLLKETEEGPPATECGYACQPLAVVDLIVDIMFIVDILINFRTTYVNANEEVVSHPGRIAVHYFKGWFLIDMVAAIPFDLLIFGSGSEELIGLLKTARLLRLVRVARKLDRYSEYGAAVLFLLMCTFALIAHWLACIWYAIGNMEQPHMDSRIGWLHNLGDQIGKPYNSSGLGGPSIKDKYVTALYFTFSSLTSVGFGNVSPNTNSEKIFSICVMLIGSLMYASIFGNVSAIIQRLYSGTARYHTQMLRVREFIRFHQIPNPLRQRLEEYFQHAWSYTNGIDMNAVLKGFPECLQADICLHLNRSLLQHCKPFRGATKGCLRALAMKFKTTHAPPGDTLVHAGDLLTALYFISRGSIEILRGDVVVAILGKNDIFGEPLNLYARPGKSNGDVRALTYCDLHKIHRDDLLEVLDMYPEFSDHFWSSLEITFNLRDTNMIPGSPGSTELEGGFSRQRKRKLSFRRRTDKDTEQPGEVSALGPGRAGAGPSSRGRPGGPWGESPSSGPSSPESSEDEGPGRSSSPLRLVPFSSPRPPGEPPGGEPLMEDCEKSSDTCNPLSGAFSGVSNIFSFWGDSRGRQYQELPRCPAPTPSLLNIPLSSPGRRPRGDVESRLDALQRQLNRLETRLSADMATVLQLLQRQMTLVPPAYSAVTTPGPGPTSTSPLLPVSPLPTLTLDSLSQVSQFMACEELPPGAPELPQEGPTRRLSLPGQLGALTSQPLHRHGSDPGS", "test": "primary screen, population patch clamp on CHO cells stably expressing hERG; higher = less effect of the substance", "units": {"hERG current change (%, negative = inhibition) at 10uM": "%"}}
{"smiles": "Br.CCn1c(=N)n(CC(=O)c2cccc([N+](=O)[O-])c2)c2ccccc21", "hERG current change (%, negative = inhibition) at 10uM": 12.1}
{"smiles": "COc1ccc(-n2c(-c3ccccc3)nnc2-c2ccc(Cl)cc2)cc1", "hERG current change (%, negative = inhibition) at 10uM": 4.96}
{"smiles": "CCN(CC(=O)Nc1ccccc1C(F)(F)F)C(=O)/C=C/c1ccc(Cl)c([N+](=O)[O-])c1", "hERG current change (%, negative = inhibition) at 10uM": 10.1}
{"smiles": "Cl.O=C(NCCCn1ccnc1)c1ccc(N2CCCCCC2)c([N+](=O)[O-])c1", "hERG current change (%, negative = inhibition) at 10uM": -64}
{"smiles": "CC[C@H]1CN(C)C[C@@]2(C(=O)OC)Cc3c([nH]c4ccccc34)C(=O)C[C@@H]12", "hERG current change (%, negative = inhibition) at 10uM": 9.71}
{"smiles": "COC(=O)CSc1nnc(CNC(=O)c2ccc(S(=O)(=O)N3CCOCC3)cc2)n1C", "hERG current change (%, negative = inhibition) at 10uM": 23.7}
{"smiles": "C#CCOCCOCCOCCNc1nc(N2CCN(C(=O)[C@H](CCC(=O)O)n3cc(C(N)[C@H](C)CC)nn3)CC2)nc(N2CCN(C(=O)[C@H](Cc3ccc(O)cc3)n3cc(C(N)[C@H](C)CC)nn3)CC2)n1.Cl", "note": "(stereo partly shown)", "hERG current change (%, negative = inhibition) at 10uM": 7.62}
{"smiles": "O=C(COC(=O)C1CCCC1)Nc1ncc(Cl)cc1Cl", "hERG current change (%, negative = inhibition) at 10uM": 5.91}
{"smiles": "CCCCCOC(=O)C1=C(C)NC(=O)NC1c1ccc2c(c1)OCO2", "note": "(stereo not shown)", "hERG current change (%, negative = inhibition) at 10uM": 6.41}
{"smiles": "CCCOc1ccc(C2NC(=S)NC(c3ccccc3)=C2C(=O)Nc2ccc(C)cc2)cc1OC", "note": "(stereo not shown)", "hERG current change (%, negative = inhibition) at 10uM": 0.514}
{"smiles": "Cc1ccc(C(=O)Nc2cccc(C(F)(F)F)c2)cc1Nc1cncnc1.O=C(O)C(F)(F)F", "hERG current change (%, negative = inhibition) at 10uM": -74.3}
{"smiles": "COc1ccc(NC(=O)n2ncc3cc(Cl)ccc32)cc1OC", "hERG current change (%, negative = inhibition) at 10uM": 21.3}
{"smiles": "O=C(CN1CCOCC1)N1CCN(c2ccc([N+](=O)[O-])cc2)CC1", "hERG current change (%, negative = inhibition) at 10uM": -71.6}
{"smiles": "Cc1ccc(N(Cc2cc(=O)[nH]c3ccccc23)C(=O)c2ccco2)cc1", "hERG current change (%, negative = inhibition) at 10uM": -34.4}
{"smiles": "COC(=O)C1CCN(C(=O)c2ccccc2NC(C)=O)CC1", "hERG current change (%, negative = inhibition) at 10uM": 16.8}
{"smiles": "O=CNCC(=O)NC1CCCCCC1", "hERG current change (%, negative = inhibition) at 10uM": 20.5}
{"smiles": "CN1CCN(CCC(C#N)(c2ccccc2)c2ccccc2)CC1.Cl", "hERG current change (%, negative = inhibition) at 10uM": -62.9}
{"smiles": "Cc1ccc(-n2cc(CNC(C)Cc3cnccn3)c(-c3cccc(C)c3)n2)cc1", "note": "(stereo not shown)", "hERG current change (%, negative = inhibition) at 10uM": -73.8}
{"smiles": "CCOc1ccc(C(=O)NC(=S)Nc2ccccc2N2CCC(C)CC2)cc1[N+](=O)[O-]", "hERG current change (%, negative = inhibition) at 10uM": 5.75}
{"smiles": "CCOc1ccc(CN2CCN(C3CCSCC3)CC2CCO)cc1", "note": "(stereo not shown)", "hERG current change (%, negative = inhibition) at 10uM": -74.3}
{"smiles": "CCOC(=O)C1CCN(C(=O)c2ccc3c(c2)OCO3)CC1", "hERG current change (%, negative = inhibition) at 10uM": -5.29}
{"smiles": "Cc1ccc(-c2c[n+](Cc3ccc(Cl)cc3)c3n2CCC3)cc1.[Cl-]", "hERG current change (%, negative = inhibition) at 10uM": -41.6}
{"smiles": "O=C(NCc1ccccc1)c1ccc(Oc2ccc(C(=O)NCc3ccccc3)cc2)cc1", "hERG current change (%, negative = inhibition) at 10uM": -3.44}
{"smiles": "Cc1csc(NC(=O)c2ccccc2[N+](=O)[O-])n1", "hERG current change (%, negative = inhibition) at 10uM": 2.69}
{"smiles": "CC(C)N1CCN(C(=O)c2ccc(OC3CCN(CCc4ccccc4)CC3)cc2)CC1", "hERG current change (%, negative = inhibition) at 10uM": -0.0142}
{"smiles": "CCOC(=O)c1csc(NC(=O)c2ccc(OCC)cc2)n1", "hERG current change (%, negative = inhibition) at 10uM": -14.9}
{"smiles": "N/C(Cc1ccc(Cl)cc1)=N\\OC(=O)Cc1ccc([N+](=O)[O-])cc1", "hERG current change (%, negative = inhibition) at 10uM": -4.32}
{"smiles": "CCN(CC)S(=O)(=O)c1ccc(S(=O)(=O)N(CC(=O)Nc2ccccc2)CC2CCCO2)cc1", "note": "(stereo not shown)", "hERG current change (%, negative = inhibition) at 10uM": -18.6}
{"smiles": "Cc1noc(/C=C/Nc2ccc(F)cc2F)c1[N+](=O)[O-]", "hERG current change (%, negative = inhibition) at 10uM": 12.1}
{"smiles": "CCn1c(SCC(=O)NC2CCCC2)nnc1-c1ccncc1", "hERG current change (%, negative = inhibition) at 10uM": 16.4}
{"smiles": "Cc1ccc(-c2cnc(NCc3cc4c(cc3[N+](=O)[O-])OCO4)n2C)cc1C", "hERG current change (%, negative = inhibition) at 10uM": -48.6}
{"smiles": "O=C(NC1CCCC1)C(c1ccc(F)cc1)N(C(=O)c1csnn1)C1CCCC1", "note": "(stereo not shown)", "hERG current change (%, negative = inhibition) at 10uM": 9.14}
{"smiles": "CN1C(=O)C(C2c3ccccc3C(=O)N2Cc2ccccc2)C(=O)N(C)C1=O", "note": "(stereo not shown)", "hERG current change (%, negative = inhibition) at 10uM": 3.38}
{"smiles": "CC(=O)n1cc([C@H]2C=C(C(=O)N3CCN(Cc4ccc5c(c4)OCO5)CC3)O[C@@H](OCCCCO)C2)c2ccccc21", "hERG current change (%, negative = inhibition) at 10uM": -32.7}
{"smiles": "COc1ccc(C2C3(C#N)C(N)=NC(OC)(OC)C23C#N)cc1", "note": "(stereo not shown)", "hERG current change (%, negative = inhibition) at 10uM": -53.4}
{"smiles": "COc1ccccc1CCNC(=O)c1c(C)nn(CC(C)C)c1Cl", "hERG current change (%, negative = inhibition) at 10uM": -4.9}
{"smiles": "COc1ccc(CCNCc2cccc(C(F)(F)F)c2)cc1OC.O=C(O)C(=O)O", "hERG current change (%, negative = inhibition) at 10uM": 0.584}
{"smiles": "CCOC(=O)c1c(C)nc(-c2ccccc2)nc1NC(=O)CC", "hERG current change (%, negative = inhibition) at 10uM": 1.29}
{"smiles": "Cc1cc(C)nc(SCc2nnc(SCc3ccc([N+](=O)[O-])cc3)n2Cc2ccco2)n1", "hERG current change (%, negative = inhibition) at 10uM": -80.6}
{"smiles": "COc1ccccc1CNS(=O)(=O)c1csc(C(N)=O)c1", "hERG current change (%, negative = inhibition) at 10uM": 20.1}
{"smiles": "O=C(NC(=C(Cl)Cl)S(=O)(=O)c1ccc(Cl)cc1)c1ccccc1", "hERG current change (%, negative = inhibition) at 10uM": 3.23}
{"smiles": "COc1cc(OC)nc(NC(=O)CN2CCN(c3ccc(F)cc3)CC2)n1", "hERG current change (%, negative = inhibition) at 10uM": -20.1}
{"smiles": "Cc1cc(C)n2nc(NCc3ccccc3)nc2n1", "hERG current change (%, negative = inhibition) at 10uM": -9.34}
